Experimental data reported in PubChem BioAssay AID1159580 (chemical genetic matrix, 2015).
“And” between values parts separate entries of the source, which are not always exact repeats. Equal entries are not always repeated. The campaign covered roughly 5,500 compounds. About 2,000 (36%) were called active. Another 18% or so got no clear call; they are omitted. Rule as the data show it: active = normalized growth mostly below about 0.91 (no sharp cut-off); inconclusive = no clear call, values can overlap the other calls; inactive = mostly above about 0.92. Some of the results follow.

Assay: chemical genetic growth profiling, strain panel (AID 1159580);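 also: tested at 20 µM; growth read once vehicle control cultures reached saturation at 30 °C; 1 = growth at the plate median or of vehicle wells; lower values mean less growth of the strain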
Conditions: S. cerevisiae deletion strains, growth OD

Measured: normalized growth

CC1Cc2ccccc2N1NC(=O)c1ccc(Cl)c(S(N)(=O)=O)c1 (centres undefined)
inactive: locus YAL013W, strain DEP1, active compounds read low 1.01 | locus YAL021C, strain ccr4, active compounds read low 1 | locus YAL026C, strain drs2, active compounds read low 1 | locus YAL030W, strain snc1, active compounds read low 0.998 | locus YBL061C, strain skt5, active compounds read low 0.999 | locus YBR009C, strain hhf1, active compounds read low 0.996 | locus YBR021W, strain FUR4, active compounds read low 1.01 | locus YBR023C, strain chs3, active compounds read low 1 | locus YBR171W, strain sec66, active compounds read low 0.997 | locus YBR229C, strain ROT2, active compounds read low 1.01 | locus YBR231C, strain swc5, active compounds read low 0.978 | locus YBR279W, strain paf1, active compounds read low 1 | locus YCL011C, strain gbp2, active compounds read low 1.01 | locus YCL016C, strain dcc1, active compounds read low 0.996 | locus YCL029C, strain bik1, active compounds read low 1.01 | locus YCL061C, strain MRC1, active compounds read low 1.01 | locus YCL069W, strain vba3, active compounds read low 0.991 | locus YCR088W, strain abp1, active compounds read low 1.01 | locus YDL005C, strain med2, active compounds read low 0.999 | locus YDL035C, strain GPR1, active compounds read low 1.02 | locus YDL040C, strain nat1, active compounds read low 0.997 | locus YDL074C, strain BRE1, active compounds read low 1.02 | locus YDL101C, strain DUN1, active compounds read low 1.01 | locus YDL134C, strain PPH21, active compounds read low 1.03 | locus YDL185W, strain tfp1, active compounds read low 0.989 | locus YDL192W, strain arf1, active compounds read low 0.999 | locus YDR001C, strain nth1, active compounds read low 1 | locus YDR069C, strain doa4, active compounds read low 1 | locus YDR101C, strain arx1, active compounds read low 1.02 | locus YDR137W, strain rgp1, active compounds read low 1.01 | locus YDR159W, strain sac3, active compounds read low 0.992 | locus YDR162C, strain NBP2, active compounds read low 1.01 | locus YDR195W, strain ref2 0.979 | locus YDR297W, strain sur2, active compounds read low 0.998 | locus YDR318W, strain mcm21, active compounds read low 0.991 | locus YDR334W, strain swr1, active compounds read low 1.01 | locus YDR335W, strain msn5, active compounds read low 1 | locus YDR388W, active compounds read low 1 | locus YDR392W, strain spt3, active compounds read low 0.973 | locus YDR502C, strain sam2, active compounds read low 1 | locus YEL003W, strain gim4, active compounds read low 1 | locus YEL037C, strain rad23, active compounds read low 1 | locus YEL061C, strain CIN8 (second series), active compounds read low 0.999 | locus YEL061C, strain CIN8, active compounds read low 1.01 | locus YER015W, strain faa2, active compounds read low 1.01 | locus YER016W, strain bim1, active compounds read low 0.995 | locus YER110C, active compounds read low 0.996 | locus YER111C, strain swi4, active compounds read low 1 | locus YER155C, strain BEM2 (second series), active compounds read low 1.01 | locus YER155C, strain BEM2, active compounds read low 1.01 | locus YER167W, strain BCK2, active compounds read low 1.01 | locus YFR010W, strain ubp6, active compounds read low 1 | locus YGL078C, strain dbp3, active compounds read low 1 | locus YGL086W, strain mad1, active compounds read low 1.01 | locus YGL167C, strain pmr1, active compounds read low 1 | locus YGL173C, strain kem1, active compounds read low 1.01 | locus YGL227W, strain vid30, active compounds read low 0.999 | locus YGL240W, strain doc1, active compounds read low 0.996 | locus YGL248W, strain PDE1, active compounds read low 1.01 | locus YGL253W, strain hxk2, active compounds read low 0.993 | locus YGR078C, strain PAC10, active compounds read low 1.01 | locus YGR135W, strain pre9, active compounds read low 0.972 | locus YGR229C, strain SMI1, active compounds read low 1.02 | locus YGR252W, strain gcn5, active compounds read low 0.938 | locus YHR013C, strain ard1, active compounds read low 1.02 | locus YHR027C, strain rpn1, active compounds read low 1.01 | locus YHR030C, strain SLT2, active compounds read low 1 and 0.987 | locus YHR079C, strain IRE1 (second series), active compounds read low 0.994 | locus YHR079C, strain IRE1, active compounds read low 0.989 | locus YHR094C, strain hxt1, active compounds read low 0.993 | locus YHR129C, strain ARP1, active compounds read low 1.01 | locus YHR142W, strain chs7, active compounds read low 0.994 | locus YHR200W, strain rpn10, active compounds read low 1.01 | locus YIL066C, strain RNR3, active compounds read low 1.02 | locus YIL073C, strain SPO22, active compounds read low 0.991 | locus YIL125W, strain kgd1, active compounds read low 0.995 | locus YIR030C, strain dcg1, active compounds read low 1 | locus YJL092W, strain hpr5, active compounds read low 0.994 | locus YJL095W, strain BCK1 (second series), active compounds read low 1 | locus YJL095W, strain BCK1, active compounds read low 1.01 and 0.979 | locus YJL115W, strain asf1, active compounds read low 1 | locus YJL129C, strain trk1, active compounds read low 0.989 | locus YJL134W, strain LCB3, active compounds read low 1.01 | locus YJL154C, strain vps35, active compounds read low 1 | locus YJL164C, strain tpk1, active compounds read low 0.998 | locus YJL166W, strain qcr8, active compounds read low 0.997 | locus YJL168C, strain set2, active compounds read low 1 | locus YJL187C, strain SWE1 (second series), active compounds read low 1.01 | locus YJL187C, strain SWE1, active compounds read low 0.999
